# Shown is part of a subset that was picked to be rich in the strongest signals.
# How the values were obtained:
# Assay in all cases: glycan array binding signal (z-score within array); higher = stronger binding
# Details in all cases: glycan notation: IUPAC condensed, linker removed
# [1] = target: Fuc(a1-2)Gal(b1-3)GlcNAc(b1-3)GalNAc
# Outline: (§1)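 Glycan array data came from 3228 arrays in the Consortium for Functional Glycomics database, and only arrays with an available protein sequence were kept. Glycan names were put into IUPAC-condensed notation, and columns mapping to the same glycan were averaged. The binding signal is a within-array Z-score, averaged across arrays of one protein sequence run at different concentrations or buffers and across linkers. A negative Z-score can be read as non-binding.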
# Fuc(a1-2)Gal(b1-4)Glc6S = target: Fuc(a1-2)Gal(b1-4)Glc6S
# Outline: as §1
# [2] = target: Fuc(a1-2)Gal(b1-4)GlcNAc(b1-3)Gal(b1-4)GlcNAc
# Outline: as §1
# [3] = target: Fuc(a1-2)Gal(b1-4)GlcNAc(b1-3)Gal(b1-4)GlcNAc(b1-2)Man(a1-3)[Fuc(a1-2)Gal(b1-4)GlcNAc(b1-3)Gal(b1-4)GlcNAc(b1-2)Man(a1-6)]Man(b1-4)GlcNAc(b1-4)GlcNAc
# Outline: as §1
# [4] = target: Fuc(a1-2)Gal(b1-4)GlcNAc(b1-3)Gal(b1-4)GlcNAc(b1-3)Gal(b1-4)GlcNAc
# Outline: as §1
# [5] = target: Fuc(a1-2)Gal(b1-4)GlcNAc(b1-3)GalNAc
# Outline: as §1
# [6] = target: Fuc(a1-2)[Gal(a1-3)]Gal(b1-4)GlcNAc(b1-3)[Fuc(a1-2)[Gal(a1-3)]Gal(b1-4)GlcNAc(b1-6)]GalNAc
# Outline: as §1
# [7] = target: Fuc(a1-2)[Gal(a1-4)]Gal(b1-4)GalNAc
# Outline: as §1
# [8] = target: Fuc(a1-2)[GalNAc(a1-4)]Gal(b1-4)GlcNAc
# Outline: as §1
# [9] = target: Fuc(a1-3)[Gal(b1-4)]GlcNAc(b1-4)Gal(b1-4)[Fuc(a1-3)]GlcNAc
# Outline: as §1
# Fuc(a1-4)GlcNAc = target: Fuc(a1-4)GlcNAc
# Outline: as §1
# Gal(a1-3)Gal(b1-3)Glc = target: Gal(a1-3)Gal(b1-3)Glc
# Outline: as §1
# [10] = target: Gal(a1-3)Gal(b1-4)GlcNAc(b1-6)GalNAc
# Outline: as §1
# [11] = target: Gal(a1-4)Gal(b1-3)GlcNAc(b1-2)Man(a1-3)[Gal(a1-4)Gal(b1-3)GlcNAc(b1-2)Man(a1-6)]Man(b1-4)GlcNAc(b1-4)GlcNAc
# Outline: as §1
# Gal(a1-4)Gal(b1-4)GlcNAc = target: Gal(a1-4)Gal(b1-4)GlcNAc
# Outline: as §1
# Gal(b1-3)Gal = target: Gal(b1-3)Gal
# Outline: as §1
# Gal(b1-3)Gal(b1-4)GlcNAc = target: Gal(b1-3)Gal(b1-4)GlcNAc
# Outline: as §1
# Gal(b1-3)GalNAc = target: Gal(b1-3)GalNAc
# Outline: as §1
# [12] = target: Gal(b1-3)GalNAc(b1-3)Gal(b1-4)GlcNAc
# Outline: as §1
# [13] = target: Gal(b1-3)GlcNAc(b1-3)GalNAc
# Outline: as §1
# [14] = target: Gal(b1-3)GlcNAc(b1-6)Gal(b1-4)GlcNAc
# Outline: as §1
# [15] = target: Gal(b1-3)[Fuc(a1-4)]GlcNAc(b1-3)Gal(b1-4)[Fuc(a1-3)]GlcNAc
# Outline: as §1
# [16] = target: Gal(b1-4)GalNAc(b1-3)[Fuc(a1-2)]Gal(b1-4)GlcNAc
# Outline: as §1
# Gal(b1-4)Glc6S = target: Gal(b1-4)Glc6S
# Outline: as §1
# [17] = target: Gal(b1-4)GlcNAc(b1-2)[Gal(b1-4)GlcNAc(b1-6)]Man(a1-6)[Gal(b1-4)GlcNAc(b1-2)Man(a1-3)]Man(b1-4)GlcNAc(b1-4)[Fuc(a1-6)]GlcNAc
# Outline: as §1
# [18] = target: Gal(b1-4)GlcNAc(b1-2)[Gal(b1-4)GlcNAc(b1-6)]Man(a1-6)[GlcNAc(b1-4)][Gal(b1-4)GlcNAc(b1-2)Man(a1-3)]Man(b1-4)GlcNAc(b1-4)GlcNAc
# Outline: as §1
# [19] = target: Gal(b1-4)GlcNAc(b1-3)Gal(b1-4)GlcNAc(b1-2)Man(a1-3)[Gal(b1-4)GlcNAc(b1-3)Gal(b1-4)GlcNAc(b1-2)Man(a1-6)]Man(b1-4)GlcNAc(b1-4)GlcNAc
# Outline: as §1
# [20] = target: Gal(b1-4)GlcNAc(b1-3)Gal(b1-4)GlcNAc(b1-3)Gal(b1-4)GlcNAc
# Outline: as §1
# [21] = target: Gal(b1-4)GlcNAc(b1-3)Gal(b1-4)GlcNAc(b1-3)Gal(b1-4)GlcNAc(b1-2)Man(a1-3)[Gal(b1-4)GlcNAc(b1-3)Gal(b1-4)GlcNAc(b1-3)Gal(b1-4)GlcNAc(b1-2)Man(a1-6)]Man(b1-4)GlcNAc(b1-4)[Fuc(a1-6)]GlcNAc
# Outline: as §1
binder,measurement,setting,value
Gal 7 (Homo sapiens) (protein) MSNVPHKSSLPEGIRPGTVLRIRGLVPPNASRFHVNLLCGEEGGSDAALHFNPRLDTSEVVFNSKEGGSWGREERGPGVPFGRGQPFEVLIIASDDGFKAVVGDAQYHHFRHRLPLARVRLVEVGGDVQLDSVRIF,glycan array binding signal (z-score),[1],-0.125
same,glycan array binding signal (z-score),Fuc(a1-2)Gal(b1-4)Glc6S,0.834
same,glycan array binding signal (z-score),[2],5.81
same,glycan array binding signal (z-score),[3],5.09
same,glycan array binding signal (z-score),[4],7.12
same,glycan array binding signal (z-score),[5],0.082
same,glycan array binding signal (z-score),[6],-0.267
same,glycan array binding signal (z-score),[7],-0.319
same,glycan array binding signal (z-score),[8],-0.23
same,glycan array binding signal (z-score),[9],-0.214
same,glycan array binding signal (z-score),Fuc(a1-4)GlcNAc,-0.324
same,glycan array binding signal (z-score),Gal(a1-3)Gal(b1-3)Glc,1.04
same,glycan array binding signal (z-score),[10],-0.147
same,glycan array binding signal (z-score),[11],-0.011
same,glycan array binding signal (z-score),Gal(a1-4)Gal(b1-4)GlcNAc,-0.251
same,glycan array binding signal (z-score),Gal(b1-3)Gal,-0.328
same,glycan array binding signal (z-score),Gal(b1-3)Gal(b1-4)GlcNAc,-0.341
same,glycan array binding signal (z-score),Gal(b1-3)GalNAc,-0.006
same,glycan array binding signal (z-score),[12],0.962
same,glycan array binding signal (z-score),[13],0.04
same,glycan array binding signal (z-score),[14],-0.33
same,glycan array binding signal (z-score),[15],-0.289
same,glycan array binding signal (z-score),[16],-0.367
same,glycan array binding signal (z-score),Gal(b1-4)Glc6S,0.576
same,glycan array binding signal (z-score),[17],0.141
same,glycan array binding signal (z-score),[18],-0.186
same,glycan array binding signal (z-score),[19],2.23
same,glycan array binding signal (z-score),[20],0.945
same,glycan array binding signal (z-score),[21],4.99
